This is an account of results in PubChem BioAssay AID493029 (Johns Hopkins Ion Channel Center, 2011).

Each structure is given as a SMILES string. Among all 1,000 compounds or so, about 140 (14%) were called active. How the calls were made is not given here. These entries were drawn from the full list.

This assay is described as follows: non-target flux effects, untransfected CHO, cell-based, thallium flux, counter-screen for KCNQ2 inhibitor project (AID 493029).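 On activity change: 0% = vehicle negative controls with stimulus buffer.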 The conditions noted are these: parental CHO cells, at 10 µM; hits give low values. On the technique in general: The purpose of a counterscreen is to sort out artefacts and off-target activity.
In the case of `C=CS(=O)c1sc(Cl)c(N2CCOCC2)c1[N+](=O)[O-]` (stereo unspecified), the activity change was -22.5% (active). Turning to `CCc1ccc(-c2nn(-c3ccccc3)cc2CSC(=N)N)cc1`, the activity change is -31% (active). In the case of `CC(C)[C@H](NC(=O)OCc1ccccc1)C(=O)OCc1ccccc1` it was “inactive”. In the case of `Cc1ccc(C(=O)c2c(NC(=O)c3ccccc3)sc(C)c2C)cc1`, the activity change result is “inactive”.

With `CN(Cc1ccccc1F)C(=O)C(Cc1ccccc1)NC(=O)c1ccccc1` (stereo unspecified), the activity change entry was “inactive”.

Turning to `O=C(Nc1ccc(Cl)c(Cl)c1)N1CC=C(c2ccccc2)CC1`, the activity change entry was “inactive”.

Consider `CC(NC(=S)NNS(=O)(=O)c1ccc(C(C)(C)C)cc1)c1ccccc1` (stereo unspecified), for which the activity change result is “inactive”.

Take `Cc1ccccc1C(=O)Nc1ccccc1Sc1ccccc1`: the activity change entry was “inactive”. In the case of `Cc1ccc(N2C(=O)C3C(c4ccccc4)(C2=O)C3(c2ccccc2)c2ccccc2)cc1` (stereo unspecified) it was “inactive”; in that of `COc1cccc(COc2ccc(N(C)S(=O)(=O)c3ccccc3)cc2)c1`, “inactive”; in that of `O=C(Nc1ccccc1Cl)/C(Cl)=C(\Cl)S(=O)c1ccccc1` (stereo unspecified), “inactive”.

Consider `Cc1nc2ccccc2c(-c2ccccc2)c1C(=O)c1ccccc1`, for which the activity change result is “inactive”. Regarding `CCOC(=O)N1CCC(N(CCOC)C(=O)Nc2ccc(C)c(C)c2)CC1`, the activity change is -23.5% (active). In the case of `Cc1ccc(C(C)C)cc1OCC(=O)Nc1ccccc1N1CCCC1` it was “inactive”; in that of `CC(C)C(NC(=O)OCc1ccccc1)C(=O)OCC(=O)N1C(C)CCCC1C` (stereo unspecified), “inactive”; in that of `CCOC(=O)C(C)Sc1nc2ccccc2c(=O)n1CC1CCCCC1` (stereo unspecified), -21% (active). For `COc1ccc(Cl)cc1NC(=O)CN(C)Cc1ccc(OC)c(OC)c1`, the activity change entry was “inactive”. As for `O=C(OCC(=O)N(CCc1ccccc1)Cc1ccccc1)c1ccccc1[N+](=O)[O-]`, the activity change result is “inactive”.

As for `CCc1ccccc1NC(=O)/C(=C/c1ccccc1)c1ccccc1`, the activity change result was “inactive”. On to `CC(C(=O)NCC1CCCCC1)N(C)Cc1cccc(Cl)c1` (stereo unspecified), for which the activity change is -35% (active). For `Cc1ccccc1N1CCN(CC(=O)NCc2ccc(Cl)cc2)CC1`, the activity change entry is “inactive”.

In the case of `C=CCn1c(SCC(=O)/C(C#N)=C(\C)N)nc2sc(C)c(C)c2c1=O`, the activity change result was “inactive”. Turning to `CSCc1cc(N(C)C)nc(SCc2ccc(Cl)cc2Cl)n1`, the activity change entry was “inactive”. As for `Cc1ccc(C2=Nc3c(ccc4ccccc34)C(c3ccncc3)=NN2)cc1`, the entry is “inactive”; as for `CCc1ccc2ncc(C(=O)c3ccccc3)c(N3CCOCC3)c2c1`, “inactive”.

Regarding `CC(C)N(C(=O)CSc1nc(COc2ccccc2)nc2ccccc12)C(C)C`, the activity change was -42.5% (active). Take `Fc1ccc2[nH]c3c(N4CCSCC4)ncnc3c2c1`: the activity change entry is “inactive”. With `COc1ccc(CN(C)C(C)C(=O)NC2CCCc3ccccc32)cc1` (stereo unspecified), the activity change entry is “inactive”.

With `COC(=O)C1=C(C)N(C(C)c2ccccc2)C(=O)/C1=C\c1ccco1` (stereo unspecified), the activity change result was “inactive”. Regarding `CCc1ccc(-c2cc(C(=O)NCc3ccco3)c3ccccc3n2)s1`, the activity change result was “inactive”. As for `Cc1cccc(C(=O)OC(C)C(=O)NC2CCCc3ccccc32)c1O` (stereo unspecified), the entry is “inactive”.
